# Results taken from the supplement of paper PMC8728848.
# The sample as a whole holds a higher share of the strongest signals than the screen did.
# B1: PNGase F (Flavobacterium meningosepticum) (protein)
# chain: GIPAPADNTVNIKTFDKVKNAFGDGLSQSAEGTFTFPADVTAVKTIKMFIKNECPNKTCDEWDRYANVYVKNKTTGEWYEIGRFITPYWVGTEKLPRGLEIDVTDFKSLLSGNTELKIYTETWLAKGREYSVDFDIVYGTPDYKYSAVVPVVQYNKSSIDGVPYGKAHTLALKKNIQLPTNTEKAYLRTTISGWGHAKPYDAGSRGCAEWCFRTHTIAINNSNTFQHQLGALGCSANPINNQSPGNWTPDRAGWCPGMAVPTRIDVLNNSLIGSTFSYEYKFQNWTNNGTNGDAFYAISSFVIAKSNTPISAPVVTNLDPHHHHHH
# Legend:
# Assay in all cases: glycan array binding signal (z-score within array); higher = stronger binding
# Conditions in all cases: glycan notation: IUPAC condensed, linker removed
# [1] = molecular target: Fuc(a1-2)Gal(b1-3)GalNAc(b1-3)Gal
# Method in brief: (§1)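 From the Consortium for Functional Glycomics database, 3228 arrays were curated, keeping only those whose protein sequence was available. Binding is given as a within-array Z-score averaged across arrays sharing a protein sequence and across linkers. Negative Z-scores can be read as non-binding.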
# [2] = molecular target: Fuc(a1-2)Gal(b1-3)GlcNAc6S
# Method in brief: as §1
# [3] = molecular target: Fuc(a1-2)Gal3S(b1-4)GlcNAc
# Method in brief: as §1
# [4] = molecular target: Fuc(a1-2)[Gal(a1-3)]Gal(b1-3)GalNAc(b1-3)Gal(a1-4)Gal(b1-4)Glc
# Method in brief: as §1
# [5] = molecular target: Fuc(a1-2)[Gal(a1-3)]Gal(b1-3)GlcNAc(b1-6)GalNAc
# Method in brief: as §1
# [6] = molecular target: Fuc(a1-2)[Gal(a1-3)]Gal(b1-4)GlcNAc(b1-2)Man(a1-3)[Fuc(a1-2)[Gal(a1-3)]Gal(b1-4)GlcNAc(b1-2)Man(a1-6)]Man(b1-4)GlcNAc(b1-4)GlcNAc
# Method in brief: as §1
# [7] = molecular target: Fuc(a1-2)[Gal(a1-3)]Gal(b1-4)GlcNAc(b1-3)GalNAc
# Method in brief: as §1
# [8] = molecular target: Fuc(a1-2)[Gal(a1-3)]Gal(b1-4)GlcNAc(b1-3)[Fuc(a1-2)[Gal(a1-3)]Gal(b1-4)GlcNAc(b1-6)]GalNAc
# Method in brief: as §1
# [9] = molecular target: Fuc(a1-2)[Gal(a1-3)]Gal(b1-4)GlcNAc(b1-6)GalNAc
# Method in brief: as §1
# [10] = molecular target: Fuc(a1-2)[Gal(a1-3)]Gal(b1-4)[Fuc(a1-3)]Glc
# Method in brief: as §1
# [11] = molecular target: Fuc(a1-3)[Gal(b1-4)]GlcNAc
# Method in brief: as §1
# [12] = molecular target: Fuc(a1-3)[Gal(b1-4)]GlcNAc(b1-2)Man
# Method in brief: as §1
# [13] = molecular target: Fuc(a1-3)[Gal(b1-4)]GlcNAc(b1-6)[Gal(b1-3)GlcNAc(b1-3)]Gal(b1-4)Glc
# Method in brief: as §1
# Fuc(a1-4)GlcNAc = molecular target: Fuc(a1-4)GlcNAc
# Method in brief: as §1
# [14] = molecular target: Gal(b1-3)GalNAc(b1-3)Gal(a1-4)Gal(b1-4)Glc
# Method in brief: as §1
# [15] = molecular target: Gal(b1-3)GlcNAc(b1-3)GalNAc
# Method in brief: as §1
# [16] = molecular target: Gal(b1-3)[GlcNAc(b1-6)]GalNAc
# Method in brief: as §1
# [17] = molecular target: Gal(b1-3)[Neu5Ac(b2-6)]GalNAc
# Method in brief: as §1
# [18] = molecular target: Gal(b1-4)GlcNAc(b1-3)Gal(b1-4)GlcNAc(b1-2)[Gal(b1-4)GlcNAc(b1-3)Gal(b1-4)GlcNAc(b1-6)]Man(a1-6)[Gal(b1-4)GlcNAc(b1-3)Gal(b1-4)GlcNAc(b1-2)Man(a1-3)]Man(b1-4)GlcNAc(b1-4)GlcNAc
# Method in brief: as §1
# [19] = molecular target: Gal(b1-4)GlcNAc(b1-3)GalNAc
# Method in brief: as §1
# [20] = molecular target: Gal(b1-4)GlcNAc(b1-3)[Gal(b1-4)GlcNAc(b1-6)]Gal(b1-4)GlcNAc
# Method in brief: as §1
# [21] = molecular target: Gal(b1-4)GlcNAc(b1-3)[GlcNAc(b1-6)]Gal(b1-4)GlcNAc
# Method in brief: as §1
# [22] = molecular target: Gal(b1-4)GlcNAc(b1-6)[Gal(b1-4)GlcNAc(b1-3)]GalNAc
# Method in brief: as §1
# Gal(b1-6)Gal = molecular target: Gal(b1-6)Gal
# Method in brief: as §1
# [23] = molecular target: Gal3S(b1-4)[Fuc(a1-3)]GlcNAc6S
# Method in brief: as §1
# Gal3S4S(b1-4)GlcNAc = molecular target: Gal3S4S(b1-4)GlcNAc
# Method in brief: as §1
# Gal3S6S(b1-4)GlcNAc6S = molecular target: Gal3S6S(b1-4)GlcNAc6S
# Method in brief: as §1
# Gal6S(b1-4)Glc6S = molecular target: Gal6S(b1-4)Glc6S
# Method in brief: as §1
# GlcA(b1-3)GlcNAc = molecular target: GlcA(b1-3)GlcNAc
# Method in brief: as §1
# [24] = molecular target: GlcNAc(a1-3)Gal(b1-4)GlcNAc
# Method in brief: as §1
# [25] = molecular target: GlcNAc(a1-4)Gal(b1-4)GalNAc
# Method in brief: as §1
# [26] = molecular target: GlcNAc(b1-2)[GlcNAc(b1-4)]Man(a1-3)[GlcNAc(b1-4)][GlcNAc(b1-2)[GlcNAc(b1-6)]Man(a1-6)]Man(b1-4)GlcNAc(b1-4)[Fuc(a1-6)]GlcNAc
# Method in brief: as §1
# [27] = molecular target: GlcNAc(b1-3)Gal(b1-4)GlcNAc
# Method in brief: as §1
# [28] = molecular target: GlcNAc(b1-3)Gal(b1-4)GlcNAc(b1-3)Gal(b1-4)GlcNAc(b1-3)Gal(b1-4)GlcNAc(b1-3)Gal(b1-4)GlcNAc(b1-2)[GlcNAc(b1-3)Gal(b1-4)GlcNAc(b1-3)Gal(b1-4)GlcNAc(b1-3)Gal(b1-4)GlcNAc(b1-3)Gal(b1-4)GlcNAc(b1-6)]Man(a1-6)[GlcNAc(b1-3)Gal(b1-4)GlcNAc(b1-3)Gal(b1-4)GlcNAc(b1-3)Gal(b1-4)GlcNAc(b1-3)Gal(b1-4)GlcNAc(b1-2)Man(a1-3)]Man(b1-4)GlcNAc(b1-4)[Fuc(a1-6)]GlcNAc
# Method in brief: as §1
# GlcNAc(b1-3)Man = molecular target: GlcNAc(b1-3)Man
# Method in brief: as §1
# GlcNAc(b1-4)GlcNAc = molecular target: GlcNAc(b1-4)GlcNAc
# Method in brief: as §1
# GlcNAc(b1-6)GalNAc = molecular target: GlcNAc(b1-6)GalNAc
# Method in brief: as §1
# [29] = molecular target: Man(a1-2)Man(a1-2)Man(a1-3)Man
# Method in brief: as §1
# [30] = molecular target: Neu5Ac(a2-3)Gal(b1-3)GalNAc(b1-4)[Neu5Ac(a2-3)]Gal(b1-4)Glc
# Method in brief: as §1
# Neu5Ac(a2-3)Gal(b1-4)Glc = molecular target: Neu5Ac(a2-3)Gal(b1-4)Glc
# Method in brief: as §1
# [31] = molecular target: Neu5Ac(a2-3)Gal(b1-4)GlcNAc(b1-3)Gal(b1-4)GlcNAc(b1-3)[Neu5Ac(a2-3)Gal(b1-4)GlcNAc(b1-3)Gal(b1-4)GlcNAc(b1-6)]GalNAc
# Method in brief: as §1
# [32] = molecular target: Neu5Ac(a2-3)[Neu5Ac(a2-6)]GalNAc
# Method in brief: as §1
# Neu5Ac(a2-6)Gal = molecular target: Neu5Ac(a2-6)Gal
# Method in brief: as §1
# [33] = molecular target: Neu5Ac(a2-6)Gal(b1-4)GlcNAc(b1-2)Man(a1-3)[Neu5Ac(a2-6)Gal(b1-4)GlcNAc(b1-2)Man(a1-6)]Man(b1-4)GlcNAc(b1-4)GlcNAc
# Method in brief: as §1
# [34] = molecular target: Neu5Ac(a2-6)Gal(b1-4)GlcNAc(b1-3)Gal(b1-4)GlcNAc(b1-3)[Neu5Ac(a2-6)Gal(b1-4)GlcNAc(b1-3)Gal(b1-4)GlcNAc(b1-6)]GalNAc
# Method in brief: as §1
# [35] = molecular target: Neu5Ac(a2-6)Gal(b1-4)GlcNAc(b1-6)[Gal(b1-3)GlcNAc(b1-3)]Gal(b1-4)Glc
# Method in brief: as §1
# [36] = molecular target: Neu5Ac(a2-6)Gal(b1-4)GlcNAc6S
# Method in brief: as §1
# Neu5Ac(a2-8)Neu5Ac = molecular target: Neu5Ac(a2-8)Neu5Ac
# Method in brief: as §1
# [37] = molecular target: Neu5Ac(a2-8)Neu5Ac(a2-3)Gal(b1-3)GalNAc(b1-4)[Neu5Ac(a2-3)]Gal(b1-4)Glc
# Method in brief: as §1
# Neu5Gc(a2-3)Gal(b1-4)Glc = molecular target: Neu5Gc(a2-3)Gal(b1-4)Glc
# Method in brief: as §1
# [38] = molecular target: Neu5Gc(a2-3)Gal(b1-4)GlcNAc
# Method in brief: as §1
# [39] = molecular target: Neu5Gc(a2-6)Gal(b1-4)GlcNAc
# Method in brief: as §1
binder,measurement,setting,value
B1,glycan array binding signal (z-score),[1],1.61
same,glycan array binding signal (z-score),[2],-0.123
same,glycan array binding signal (z-score),[3],-0.157
same,glycan array binding signal (z-score),[4],0.033
same,glycan array binding signal (z-score),[5],-0.032
same,glycan array binding signal (z-score),[6],-0.273
same,glycan array binding signal (z-score),[7],-0.226
same,glycan array binding signal (z-score),[8],1.46
same,glycan array binding signal (z-score),[9],0.476
same,glycan array binding signal (z-score),[10],-0.16
same,glycan array binding signal (z-score),[11],0.02
same,glycan array binding signal (z-score),[12],0.163
same,glycan array binding signal (z-score),[13],-0.308
same,glycan array binding signal (z-score),Fuc(a1-4)GlcNAc,2.72
same,glycan array binding signal (z-score),[14],0.036
same,glycan array binding signal (z-score),[15],-0.268
same,glycan array binding signal (z-score),[16],-0.166
same,glycan array binding signal (z-score),[17],-0.337
same,glycan array binding signal (z-score),[18],1.63
same,glycan array binding signal (z-score),[19],-0.281
same,glycan array binding signal (z-score),[20],-0.219
same,glycan array binding signal (z-score),[21],1.78
same,glycan array binding signal (z-score),[22],-0.289
same,glycan array binding signal (z-score),Gal(b1-6)Gal,0.208
same,glycan array binding signal (z-score),[23],0.165
same,glycan array binding signal (z-score),Gal3S4S(b1-4)GlcNAc,-0.092
same,glycan array binding signal (z-score),Gal3S6S(b1-4)GlcNAc6S,-0.035
same,glycan array binding signal (z-score),Gal6S(b1-4)Glc6S,-0.41
same,glycan array binding signal (z-score),GlcA(b1-3)GlcNAc,-0.118
same,glycan array binding signal (z-score),[24],-0.344
same,glycan array binding signal (z-score),[25],1.26
same,glycan array binding signal (z-score),[26],-0.395
same,glycan array binding signal (z-score),[27],-0.264
same,glycan array binding signal (z-score),[28],-0.3
same,glycan array binding signal (z-score),GlcNAc(b1-3)Man,3.03
same,glycan array binding signal (z-score),GlcNAc(b1-4)GlcNAc,10.4
same,glycan array binding signal (z-score),GlcNAc(b1-6)GalNAc,-0.018
same,glycan array binding signal (z-score),[29],1.49
same,glycan array binding signal (z-score),[30],-0.289
same,glycan array binding signal (z-score),Neu5Ac(a2-3)Gal(b1-4)Glc,2.16
same,glycan array binding signal (z-score),[31],-0.043
same,glycan array binding signal (z-score),[32],0.36
same,glycan array binding signal (z-score),Neu5Ac(a2-6)Gal,-0.129
same,glycan array binding signal (z-score),[33],-0.391
same,glycan array binding signal (z-score),[34],-0.278
same,glycan array binding signal (z-score),[35],-0.207
same,glycan array binding signal (z-score),[36],-0.286
same,glycan array binding signal (z-score),Neu5Ac(a2-8)Neu5Ac,-0.021
same,glycan array binding signal (z-score),[37],-0.328
same,glycan array binding signal (z-score),Neu5Gc(a2-3)Gal(b1-4)Glc,0.187
same,glycan array binding signal (z-score),[38],2.36
same,glycan array binding signal (z-score),[39],-0.046
